# Measured values as given in PubChem BioAssay AID1347076 (National Center for Advancing Translational Sciences (NCATS), 2019).
# Hit rate of the full screen: of about 400,000 compounds, about 13,000 (3.2%) were called active. A call without a number means that no potency is given here. Not shown: some 18% with an inconclusive outcome. The sample holds actives, similar compounds and a random draw of the others, so the mix is not that of the screen. The call rests on the fitted dose curve; in most records, active means well fitted cell-killing curve with a large enough effect; inconclusive means small, poorly fitted or top-dose-only effect, or effect the other way; inactive means flat fitted curve, though single readings scatter.
# Test: qHTS assay for MDR1-selective chemotherapeutics: Primary screen using the drug-selected MDR subline cells KB-V1; further: nearly all actives have a fitted effect of over 60% in size
# Conditions: KB-V1 MDR cells viability, CellTiter-Glo, 72 h; series mostly up to 46.1 µM
# How it was run: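 Cells of the MDR subline KB-V1 are plated, dosed with compound at multiple concentrations, and incubated 72 h at 37 degrees C; CellTiter-Glo is then added and luminescence read after 10 min.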
# Potency means the concentration at half of the fitted maximal effect.
row,Compound,Potency
1,COc1ccc(S(=O)(=O)N2CCN(CC(=O)N3CCNC3=O)CC2)cc1OC,inactive
2,CCc1nc2c(OCc3cccc(OC)c3)cccn2c1N(C)C(=O)C(C)C,inactive
3,Nc1nc2cc(Cl)ccc2n1N,inactive
4,Cc1cc(C(=O)CSc2nc(N)cc(=O)[nH]2)c(C)n1-c1cccc(F)c1,3.66 µM (active)
5,CCOC(=O)c1ccc(NC(=O)c2csc3c2CCCCC3)cc1,inactive
6,O=C1Nc2ccccc2NC(c2ccc3c(c2)OCO3)=C1N(Cc1ccc(F)cc1)C(=O)c1ccco1,inactive
7,O=C(Nc1ccc(N2CCOCC2)cc1)c1cccc2c(-c3ccc(F)c(F)c3)coc12,inactive
8,CCc1nnc(NC(=O)C2CC(=O)N(c3ccc4c(c3)OCCO4)C2)s1 (stereo unspecified),inactive
9,C[C@H]1CN([C@@H](C)CO)C(=O)c2cc(-c3cccc(F)c3)cnc2O[C@@H]1CN(C)S(C)(=O)=O,inactive
10,COc1ccc(CCNC(=O)COC(=O)Cc2ccccc2F)cc1,inactive
11,Cc1nccn1-c1ccc(NC(=O)[C@H]2O[C@@H](n3cnc4c(N)ncnc43)[C@H](O)[C@@H]2O)cc1,inactive
12,O=C(Nc1cccc(OCC(=O)N2CCOCC2)c1)C1CCCCC1,inactive
13,CC(Cc1cccs1)NC(=O)c1cccc(Cl)c1 (stereo unspecified),inactive
14,CC(C)[C@H](NC(=O)c1ccccc1F)C(=O)Nc1cccc(S(=O)(=O)N2CCOCC2)c1,inactive
15,N=c1c2c3c(sc2ncn1CCCN1CCOCC1)CCCCC3,8.2 µM (active)
16,Cc1ccc(NS(=O)(=O)c2cc3c(cc2Br)NC(=O)CO3)cc1C,inactive
17,CCN(CC)C(=O)CSc1nc2ccccc2o1,inactive
18,Cc1ccc(S(=O)(=O)N(C)C)cc1NC(=O)/C=C/c1cccs1,14.6 µM (active)
19,CCCCN(CC)C(=O)c1c[nH]c2ccc(S(=O)(=O)Nc3cccc(OC)c3)cc2c1=O,inactive
20,CC(=O)N1CCCc2cc(S(=O)(=O)N3CCCC(C(=O)NCc4ccc(Cl)cc4)C3)ccc21 (stereo unspecified),inactive
21,Cc1ccc(CC(=O)Nc2ccc(S(=O)(=O)N3CCOCC3)cc2)cc1C,inactive
22,CC1(C(=O)Nc2cccc3c2CCCC3)CCN1C(=O)C1(c2ccccc2)CC1 (stereo unspecified),inactive
23,Cc1ccc(C(=O)NC2CCN(C(=O)N3CCOCC3)CC2)cc1,inactive
24,Cc1nc2sc(C)c(C)n2c(=O)c1S(=O)(=O)NCCc1ccc(Cl)cc1,inactive

row,Compound,Potency
1,Nc1nc(N)c(N=O)c(N)n1,inactive
2,CC(C)NC(=O)C1(C)CCCCCN1C(=O)c1ccc(-c2ccccc2)cc1 (stereo unspecified),inactive
3,COc1ccc(C(=O)Nc2nc(-c3ccc(S(=O)(=O)N4CCOCC4)cc3)cs2)cc1,16.4 µM (active)
4,CC(C)(C)S(=O)N1Cc2cc(C(=O)NCCCN3CCOCC3)nc(-c3cccc(-c4cc5ccccc5o4)c3)c2[C@H]1CCO (stereo partly specified),inactive
5,CC1(C)Cc2cccc(OCC(=O)NCc3ccccc3)c2O1,inactive
6,Cc1cccc(N2CCN(S(=O)(=O)c3ccc4[nH]c5c(c4c3)CCCCC5)CC2)c1C,inactive
7,S=C(NCC1COc2ccccc2O1)Nc1ccc(Br)cc1 (stereo unspecified),23.1 µM (active)
8,CS(=O)c1ccc(/C=C2\C=Cc3ccccc32)cc1 (stereo unspecified),inactive
9,NC(CSC(c1ccccc1)(c1ccccc1)c1ccc(-c2ccccc2)cc1)C(=O)O (stereo unspecified),inactive
10,CCc1nc2ccc(C(=O)N(C)Cc3ccco3)cn2c1N(C)C(=O)Cc1ccccc1,inactive
11,N#C/C(=C\c1ccc(-c2cccc([N+](=O)[O-])c2)o1)C(=O)NCCN1CCOCC1,inactive
12,CCCc1ccc(OCC(=O)NNC(=S)NC(=O)c2ccco2)cc1,inactive
13,O=C(NCCOc1ccccc1)c1ccccc1F,inactive
14,CC(OC(=O)c1ccc(NC(=O)CC#N)cc1)C(=O)Nc1ccc(S(=O)(=O)N2CCCC2)cc1 (stereo unspecified),inactive
15,Nc1ncnc2c1ncn2[C@@H]1O[C@H](CNC(=O)[C@H](N)Cc2cccnc2)[C@@H](O)[C@H]1O,inactive
16,COC(=O)c1c(C)oc2ccc(N(C(=O)Oc3ccccc3)S(=O)(=O)c3ccccc3)cc12,2.91 µM (active)
17,COC(=O)CN(c1nc(C)c(Cl)c(OC)n1)S(=O)(=O)c1ccc(C)cc1,13 µM (active)
18,Cc1ccc(C(=O)Nc2ncccc2C)cc1S(=O)(=O)N1CCOCC1,inactive
19,COc1ccc(S(=O)(=O)Nc2cccnc2)c(Cl)c1Cl,inactive
20,CC1(C)CC(=O)C2=C(C1)Nc1cc(C(=O)c3ccccc3)ccc1NC2c1ccccn1 (stereo unspecified),20.6 µM (active)
21,Cc1nccn1-c1ccc(NC(=O)[C@H]2O[C@@H](n3ccc(=O)[nH]c3=O)[C@H](O)[C@@H]2O)cc1,inactive
22,OC[C@@H]1CN(Cc2ccc(Cl)cc2)C[C@H](n2cnc3c(NCc4ccncc4)ncnc32)O1,inactive
23,S=c1[nH]nc(-c2cc(-c3ccccc3)n[nH]2)n1/N=C/c1c2ccccc2cc2ccccc12,inactive
24,Cn1c(=O)c2c(nc(Oc3ccc(C#N)cc3)n2Cc2ccc(Cl)cc2Cl)n(C)c1=O,inactive

row,Compound,Potency
1,CCS(=O)(=O)c1nc(S(=O)(=O)c2ccc(C)cc2)c(NCc2ccc(Cl)cc2)s1,inactive
2,COc1ccccc1N1CCN(C(=O)c2cc(=O)c3cc(C)ccc3o2)CC1,inactive
3,CCN(CCCNC(=O)c1cc(Nc2ccc(OC)cc2)nc2ccccc12)c1cccc(C)c1,inactive
4,O=C(N/N=C/c1cccc(OCc2ccccc2)c1)c1ccc(Br)o1,inactive
5,COc1c(C)cc(C(O)c2ncc(-c3cccc(C(F)(F)F)c3)[nH]2)cc1C (stereo unspecified),inactive
6,CC1(C(=O)NS(=O)(=O)c2ccc(C#N)cc2)CCN1C(=O)CC1CCCC1 (stereo unspecified),inactive
7,COc1ccc(CCNC(=O)COC(=O)/C=C/c2cccs2)cc1OC,inactive
8,Cc1ccccc1-c1ccc2c(c1)O[C@@H](CN(C)Cc1ccc(C(=O)O)cc1)[C@@H](C)CN([C@H](C)CO)S2(=O)=O,inactive
9,O=C(COc1ccccc1C(=O)Nc1ccccc1)Nc1cccc(F)c1,inactive
10,CCSc1ccccc1C(=O)NCc1ccc(OC)cc1,20.6 µM (active)
11,C=CCn1c(SCCOc2ccc(OC)cc2)nnc1C(NC(=O)c1ccc(OC)cc1)C(C)C (stereo unspecified),11.6 µM (active)
12,O=C(CSc1nnc(-c2ccncc2)n1-c1ccccc1)Nc1ccc(Cl)c(Cl)c1,inactive
13,CCOC(=O)C1CCN(c2ncnc3c2oc2ccc(Br)cc23)CC1,20.6 µM (active)
14,COc1cc(S(=O)(=O)N2CCN=C2c2ccccc2)ccc1Cl,16.4 µM (active)
15,CN(Cc1c(F)cccc1Cl)C(=O)COC(=O)Cn1cnc2ccccc2c1=O,inactive
16,COc1cccc(CNC(=O)Cc2csc3nc(-c4ccccc4)cn23)c1,inactive
17,CC1CCN(c2ccc([N+](=O)[O-])cc2C(N)=O)CC1,inactive
18,CCc1cc(C(=O)N(CC)CC(=O)Nc2c(F)cccc2F)sc1C,inactive
19,COc1ccc(NC(=O)c2ccc3nc(CCc4ccccc4)oc3c2)c(OC)c1,inactive
20,O=C1c2ccccc2C(=O)N1c1ccc(S(=O)(=O)N2CCOCC2)c2ccccc12,inactive
21,CC(NC(=O)c1cccc2ccccc12)c1ccc2c(c1)CCCC2 (stereo unspecified),20.6 µM (active)
22,CCCn1c(N)c(C(=O)CSc2nnc(Cc3cccs3)n2C2CC2)c(=O)[nH]c1=O,inactive
23,CC(=O)OC[C@@H]1CN(Cc2ccccc2)C[C@H](n2cnc3c(NCc4ccco4)ncnc32)O1,inactive
24,COc1ccc(NC(=O)C2(C)Cc3c(-c4cccc(NC(C)=O)c4)ccnc3O2)cc1OC (stereo unspecified),inactive

row,Compound,Potency
1,O=C(Nc1ccc(OCCO)cc1)c1csc([C@H]2C[C@H](O)[C@@H](CO)O2)n1,inactive
2,COC(=O)c1ccc2nc(-c3ccc(OC)c(OC)c3)c(Cc3ccccc3)n2c1,inactive
3,CCCCN(CCCNC(=O)c1cc(Nc2ccccc2OC)nc2ccccc12)c1ccccc1,inactive
4,CCSc1nnc(-c2cc3c(s2)-c2ccccc2CC3)o1,inactive
5,CCS(=O)(=O)N1Cc2ccccc2CC1C(=O)Nc1nc2ccc(F)cc2s1 (stereo unspecified),14.6 µM (active)
6,CCOC(=O)C1CCN(Cc2ccc(-c3ccccc3)cc2)CC1,inactive
7,O=C(CCC1CCCN(C(=O)Cc2ccc(F)cc2)C1)N1CCN(c2ccccn2)CC1 (stereo unspecified),16.4 µM (active)
8,CC(C)OC(=O)CC(=O)CC(O)c1cccc([N+](=O)[O-])c1 (stereo unspecified),inactive
9,COc1ccc(/C=C(/NC(=O)c2ccccc2)C(=O)Nc2cccc(C(=O)O)c2)cc1,inactive
10,COc1cccc(-c2cc3nc(NCCOc4ccccc4Cl)n(C)c(=O)c3s2)c1,inactive
11,CC(Sc1oc(-c2ccco2)nc1S(=O)(=O)c1ccc(Br)cc1)c1ccccc1 (stereo unspecified),inactive
12,CCOC(=O)N1CCC(N(CCOC)C(=O)Nc2ccc(C)c(C)c2)CC1,4.11 µM (active)
13,Cc1cccc(-n2ccnc2SCC(=O)Nc2cccc3ccccc23)c1C,inactive
14,Fc1ccc(-n2c(Cc3ccccc3)nnc2SCc2nc(-c3ccc(Cl)cc3)no2)cc1,14.6 µM (active)
15,Cc1ccc(CN2CC(N3CCC(Cc4ccccc4)CC3)CS2(=O)=O)cc1 (stereo unspecified),inactive
16,COCCn1c(C)cc(C2=NNC(=Nc3ccc(F)cc3)SC2)c1C,10.3 µM (active)
17,CCC(=O)N(CCc1ccccc1)Cc1cc2cc(C)ccc2[nH]c1=O,inactive
18,COc1ccccc1-n1c(SCC(=O)Nc2ccc(Cl)cc2)nc(O)c(Cc2ccccc2)c1=O,inactive
19,Cc1cc(C)cc(NS(=O)(=O)c2ccc(Oc3ncc(C(F)(F)F)cc3Cl)cc2)c1,16.4 µM (active)
20,CCOc1ccccc1NC(=S)C(=C([O-])c1ccc2c(c1)OCCO2)[n+]1ccc(CC)cc1,inactive
21,O=C(c1ccc(Oc2ccc(Cl)cc2)c([N+](=O)[O-])c1)N1CCCC1,inactive
22,CNc1cncc(-c2ccc(NS(C)(=O)=O)cc2)n1,5.17 µM (active)
23,Cc1ccc(Cn2c(=O)n(-c3ccc(C)cc3)c(=O)c3c2c2cc(C)ccc2n3C)cc1,inactive
24,O=C(CSc1ccccc1)Nc1cccc(S(=O)(=O)N2CCOCC2)c1,inactive
